# Experimental data taken from article PMC11062922 (Nature Chemical Biology, 2023).
# Read-outs that look alike come from different tables or passages of the source.
# Assays:
# Set-up in all cases: species or system human, MV4-11 + K-562 + COLO205 + SK-N-BE2 + OVCAR-8
# ADCK1 = conditions: read-out: apparent Kd, compound concentrations: 100 nM and 1000 nM (sheet 'Samples'), n = 1
# ADK = conditions: read-out: apparent Kd; compound concentrations: 100 nM and 1000 nM (sheet 'Samples'), CATDS: 4.5787667935106503E-2; n = 1
# CDK4 = conditions: read-out: apparent Kd; compound concentrations: 100 nM and 1000 nM (sheet 'Samples'), CATDS: 4.6312693671670499E-2; n = 1
# CSNK1D = conditions: read-out: apparent Kd; compound concentrations: 100 nM and 1000 nM (sheet 'Samples'), CATDS: 7.6669822847603902E-2; n = 1
# CSNK1E = conditions: read-out: apparent Kd; compound concentrations: 100 nM and 1000 nM (sheet 'Samples'), CATDS: 6.5483605156218705E-2; n = 1
# MAP4K5 = conditions: read-out: apparent Kd; compound concentrations: 100 nM and 1000 nM (sheet 'Samples'), CATDS: 6.0957264613737197E-2; n = 1
# PRKACA = conditions: read-out: apparent Kd, compound concentrations: 100 nM and 1000 nM (sheet 'Samples'), n = 1
# PRKACB = conditions: read-out: apparent Kd, compound concentrations: 100 nM and 1000 nM (sheet 'Samples'), n = 1
# PRKCD = conditions: read-out: apparent Kd, compound concentrations: 100 nM and 1000 nM (sheet 'Samples'), n = 1
# PRKCQ = conditions: read-out: apparent Kd; compound concentrations: 100 nM and 1000 nM (sheet 'Samples'), CATDS: 0.20872331441348899; n = 1
# PRKD2 = conditions: read-out: apparent Kd; compound concentrations: 100 nM and 1000 nM (sheet 'Samples'), CATDS: 0.17196563894613301; n = 1
# PRKD3 = conditions: read-out: apparent Kd; compound concentrations: 100 nM and 1000 nM (sheet 'Samples'), CATDS: 0.24703755989756301; n = 1
# RPS6KB1 = conditions: read-out: apparent Kd, compound concentrations: 100 nM and 1000 nM (sheet 'Samples'), n = 1
# TNIK = conditions: read-out: apparent Kd; compound concentrations: 100 nM and 1000 nM (sheet 'Samples'), CATDS: 0.113919393065207; n = 1
# AKT1 = conditions: read-out: apparent Kd; compound concentrations: 100 nM and 1000 nM (sheet 'Samples'), CATDS: 2.85422229355832E-2; n = 1
# AKT2 = conditions: read-out: apparent Kd; compound concentrations: 100 nM and 1000 nM (sheet 'Samples'), CATDS: 2.77493450407107E-2; n = 1
# CDC42BPG = conditions: read-out: apparent Kd; compound concentrations: 100 nM and 1000 nM (sheet 'Samples'), CATDS: 4.9906722196616002E-2; n = 1
# CLK1 = conditions: read-out: apparent Kd; compound concentrations: 100 nM and 1000 nM (sheet 'Samples'), CATDS: 3.0057021324399399E-2; n = 1
# CLK4 = conditions: read-out: apparent Kd; compound concentrations: 100 nM and 1000 nM (sheet 'Samples'), CATDS: 3.6459308399585902E-2; n = 1
# CSNK1A1 = conditions: read-out: apparent Kd; compound concentrations: 100 nM and 1000 nM (sheet 'Samples'), CATDS: 2.8495259280969999E-2; n = 1
# CSNK2A1;CSNK2A3 = conditions: read-out: apparent Kd; compound concentrations: 100 nM and 1000 nM (sheet 'Samples'), CATDS: 2.5783405582401799E-2; n = 1
# HSP90AA1 = conditions: read-out: apparent Kd; compound concentrations: 100 nM and 1000 nM (sheet 'Samples'), CATDS: 2.5840975218280202E-2; n = 1
# IARS = conditions: read-out: apparent Kd; compound concentrations: 100 nM and 1000 nM (sheet 'Samples'), CATDS: 2.4824684596515999E-2; n = 1
# ILK = conditions: read-out: apparent Kd; compound concentrations: 100 nM and 1000 nM (sheet 'Samples'), CATDS: 2.4595530906688499E-2; n = 1
# LATS1 = conditions: read-out: apparent Kd; compound concentrations: 100 nM and 1000 nM (sheet 'Samples'), CATDS: 4.0745202540463502E-2; n = 1
# MAPK11 = conditions: read-out: apparent Kd; compound concentrations: 100 nM and 1000 nM (sheet 'Samples'), CATDS: 3.2120600016528701E-2; n = 1
# MAPK14 = conditions: read-out: apparent Kd; compound concentrations: 100 nM and 1000 nM (sheet 'Samples'), CATDS: 2.84299118528781E-2; n = 1
# MELK = conditions: read-out: apparent Kd; compound concentrations: 100 nM and 1000 nM (sheet 'Samples'), CATDS: 2.8403307321335999E-2; n = 1
# PKN1 = conditions: read-out: apparent Kd; compound concentrations: 100 nM and 1000 nM (sheet 'Samples'), CATDS: 3.7770198987071901E-2; n = 1
# PKN2 = conditions: read-out: apparent Kd; compound concentrations: 100 nM and 1000 nM (sheet 'Samples'), CATDS: 2.64555223020508E-2; n = 1
# PRKCA = conditions: read-out: apparent Kd; compound concentrations: 100 nM and 1000 nM (sheet 'Samples'), CATDS: 2.8417130340745399E-2; n = 1
# PRKG1 = conditions: read-out: apparent Kd; compound concentrations: 100 nM and 1000 nM (sheet 'Samples'), CATDS: 5.7321528324025303E-2; n = 1
# PYGL = conditions: read-out: apparent Kd; compound concentrations: 100 nM and 1000 nM (sheet 'Samples'), CATDS: 2.4948391152713498E-2; n = 1
# RIOK2 = conditions: read-out: apparent Kd; compound concentrations: 100 nM and 1000 nM (sheet 'Samples'), CATDS: 4.2618907121449799E-2; n = 1
# ROCK1 = conditions: read-out: apparent Kd; compound concentrations: 100 nM and 1000 nM (sheet 'Samples'), CATDS: 5.0643849743389702E-2; n = 1
# ROCK2 = conditions: read-out: apparent Kd; compound concentrations: 100 nM and 1000 nM (sheet 'Samples'), CATDS: 5.2344501044754001E-2; n = 1
# SYK = conditions: read-out: apparent Kd; compound concentrations: 100 nM and 1000 nM (sheet 'Samples'), CATDS: 2.51844401612667E-2; n = 1
# T10 = system: T1, T10; conditions: read-out: apparent Kd; compound concentrations: 100 nM and 1000 nM (sheet 'Samples'), CATDS: 2.6247989636004901E-2; n = 1
# T1 construct: gene NAT10
smiles,measurement,setting,value
Cc1n[nH]c2ccc(-c3cc(OC[C@@H](N)Cc4c[nH]c5ccccc45)cnc3-c3ccoc3)cc12.Cc1n[nH]c2ccc(-c3cc(OC[C@@H](N)Cc4c[nH]c5ccccc45)cnc3-c3ccoc3)cc12.O=C(O)C(F)(F)F.O=C(O)C(F)(F)F.O=C(O)C(F)(F)F [GSK562689A],potency estimated from few doses,ADCK1; CATDS: 4.4524563972159897E-2,2150 nM
same,potency estimated from few doses,ADK,1830 nM
same,potency estimated from few doses,CDK4,1720 nM
same,potency estimated from few doses,CSNK1D,302 nM
same,potency estimated from few doses,CSNK1E,464 nM
same,potency estimated from few doses,MAP4K5,577 nM
same,potency estimated from few doses,PRKACA; CATDS: 6.9210809350161107E-2,396 nM
same,potency estimated from few doses,PRKACB; CATDS: 6.0886440238293899E-2,579 nM
same,potency estimated from few doses,PRKCD; CATDS: 6.5587395591723996E-2,462 nM
same,potency estimated from few doses,PRKCQ,41.7 nM
same,potency estimated from few doses,PRKD2,57.2 nM
same,potency estimated from few doses,PRKD3,32.3 nM
same,potency estimated from few doses,RPS6KB1; CATDS: 6.31408503509263E-2,518 nM
same,potency estimated from few doses,TNIK,123 nM
CN(C)CCNS(=O)(=O)c1ccc(-c2ccnc3[nH]ccc23)cc1 [GSK977620A],potency estimated from few doses,ADCK1; CATDS: 9.92203055838001E-2,145 nM
same,potency estimated from few doses,AKT1,1480 nM
same,potency estimated from few doses,AKT2,1600 nM
same,potency estimated from few doses,CDC42BPG,449 nM
same,potency estimated from few doses,CLK1,1300 nM
same,potency estimated from few doses,CLK4,827 nM
same,potency estimated from few doses,CSNK1A1,1490 nM
same,potency estimated from few doses,CSNK2A1;CSNK2A3,1990 nM
same,potency estimated from few doses,HSP90AA1,1980 nM
same,potency estimated from few doses,IARS,2250 nM
same,potency estimated from few doses,ILK,2330 nM
same,potency estimated from few doses,LATS1,658 nM
same,potency estimated from few doses,MAPK11,1100 nM
same,potency estimated from few doses,MAPK14,1500 nM
same,potency estimated from few doses,MELK,1500 nM
same,potency estimated from few doses,PKN1,768 nM
same,potency estimated from few doses,PKN2,1840 nM
same,potency estimated from few doses,PRKACA; CATDS: 4.8150008864783198E-2,479 nM
same,potency estimated from few doses,PRKACB; CATDS: 3.8489694396370601E-2,738 nM
same,potency estimated from few doses,PRKCA,1500 nM
same,potency estimated from few doses,PRKCD; CATDS: 2.7001587668499999E-2,1730 nM
same,potency estimated from few doses,PRKG1,352 nM
same,potency estimated from few doses,PYGL,2220 nM
same,potency estimated from few doses,RIOK2,602 nM
same,potency estimated from few doses,ROCK1,437 nM
same,potency estimated from few doses,ROCK2,412 nM
same,potency estimated from few doses,RPS6KB1; CATDS: 2.7290145261830101E-2,1680 nM
same,potency estimated from few doses,SYK,2150 nM
same,potency estimated from few doses,T10,1890 nM
